Bioassay records deposited in PubChem BioAssay by National Center for Advancing Translational Sciences (NCATS).
The sample as a whole holds a higher share of hits than the screen did.
NTMT1 inhibitor: inhibitors of human N-terminal methyltransferase NTMT1; 59,000 compounds, 2.5% hits; NTMT1 MTase-Glo SAH luminescence, purified enzyme; Q9BV86; Potency, µM (doses to about 114 µM), inactives show at the highest dose activity change, negative = inhibition, most hits filed as inhibitors;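 note: potency is the fitted concentration of half-maximal effect; plate controls were DMSO vehicle for no effect and no enzyme for full effect; nearly all actives have a fitted effect of over 65% in size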
GALC G270D act: enhancers of human galactocerebrosidase G270D mutant activity in cells; 45,000 compounds, 0.1% hits; Potency, µM (highest dose often 57.5 µM), hits mostly activators; AID 1159614; P54803; 145M-Twi-hGALC-G270D cells, HMU-beta-Gal fluorescence, 48 h; note: potency is the fitted concentration of half-maximal effect; 0% is about no effect; nearly all actives have a fitted effect of over 65% in size
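qHTS, 1536-well; 145M-Twi-hGALC-G270D cells (WT line also made) in DMEM/F12 + 10% FBS; compound incubation on live cells; HMU-β-gal 0.1 mM final, pH 5.2, NaTC; carbonate stop; fluorescence increase = enhanced residual activity.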
FH mod: Identification of activators of human fumarate hydratase by quantitative high-throughput screening | Fumarate hydratase, mitochondrial (Homo sapiens), P07954 | FH coupled MDH/diaphorase resazurin fluorescence, 15 min | Potency, µM (series often up to 79.9 µM), for the others: at the top dose activity change, negative = inhibition, most hits filed as inhibitors | 54,000 compounds, 0.22% hits; note: potency is the fitted concentration of half-maximal effect; % is set by controls: 0 for no effect and ±100 for the full control effect; the screen sought activators but most active calls are inhibition curves; nearly all actives have a fitted effect of over 45% in size
Sfp PPTase inh: inhibits purified B. subtilis Sfp PPTase; shares compounds with NTMT1 inhibitor; purified Sfp PPTase enzyme activity, qHTS; Potency, µM (titrated, usually from 114 µM), for the others: top-dose activity change, negative = inhibition, most hits filed as inhibitors; 230 compounds, 78% hits
Bsub HM489 growth: reduces growth of B. subtilis HM489 strain; Potency, µM (highest dose often 114 µM), inactives show at the highest dose activity change, negative = inhibition, hits mostly inhibitors; 220 compounds, 50% hits; B. subtilis HM489 (acpS-) growth, BacTiter-Glo, 5 h; AID 540353; shares compounds with NTMT1 inhibitor
Sfp gel opt: inhibitors of Bacillus subtilis Sfp PPTase, gel-based followup; shares compounds with NTMT1 inhibitor; purified Sfp PPTase, gel-based product detection; Potency, µM (top dose mostly 250 µM), for inactives: at the highest dose activity change, negative = inhibition, hits mostly inhibitors; 220 compounds, 54% hits
Sfp gel: inhibits B. subtilis Sfp PPTase in gel-based assay. 45 compounds, 90% hits. Potency, µM (series often up to 250 µM), for the others: top-dose activity change, negative = inhibition, actives largely listed as inhibitors. shares compounds with NTMT1 inhibitor. purified Sfp PPTase, gel-based product detection
Sfp SAR2: Sfp phosphopantetheinyl transferase inhibition, SAR round 2; shares compounds with NTMT1 inhibitor; purified Sfp enzyme, PPTase activity, qHTS; AID 602370; 230 compounds, 87% hits; Potency, µM (highest dose often 57.1 µM), for inactives: top-dose activity change, negative = inhibition, usual class: inhibitors
hGST A1-1 inh: counter-screen for Sfp PPTase inhibitors: hGST A1-1 inhibition; hGST A1-1 enzyme activity counter-screen, qHTS; 55 tested, under 10 active; Potency, µM (top dose mostly 114 µM), inactives show at the top dose activity change, negative = inhibition, hits mostly inhibitors; AID 602391; shares compounds with NTMT1 inhibitor
HSD17B4 counter: inhibits human HSD17B4, off-target for HPGD inhibitors | shares compounds with NTMT1 inhibitor | purified HSD17B4, estradiol/NAD+, NADH fluorescence | Potency, µM (doses to about 57.1 µM), for the others: at the highest dose activity change, negative = inhibition, actives largely listed as inhibitors | 230 compounds, 10% hits
ALDH1A1 inh: ALDH1A1 (human) inhibition, HPGD counter-screen. shares compounds with NTMT1 inhibitor. recombinant ALDH1A1, NADH fluorescence, propionaldehyde/NAD+. Potency, µM (highest dose often 57.1 µM), without a hit: top-dose activity change, negative = inhibition, actives largely listed as inhibitors. 230 compounds, 93% hits
Target sequence (P00352 whole entry, looked up): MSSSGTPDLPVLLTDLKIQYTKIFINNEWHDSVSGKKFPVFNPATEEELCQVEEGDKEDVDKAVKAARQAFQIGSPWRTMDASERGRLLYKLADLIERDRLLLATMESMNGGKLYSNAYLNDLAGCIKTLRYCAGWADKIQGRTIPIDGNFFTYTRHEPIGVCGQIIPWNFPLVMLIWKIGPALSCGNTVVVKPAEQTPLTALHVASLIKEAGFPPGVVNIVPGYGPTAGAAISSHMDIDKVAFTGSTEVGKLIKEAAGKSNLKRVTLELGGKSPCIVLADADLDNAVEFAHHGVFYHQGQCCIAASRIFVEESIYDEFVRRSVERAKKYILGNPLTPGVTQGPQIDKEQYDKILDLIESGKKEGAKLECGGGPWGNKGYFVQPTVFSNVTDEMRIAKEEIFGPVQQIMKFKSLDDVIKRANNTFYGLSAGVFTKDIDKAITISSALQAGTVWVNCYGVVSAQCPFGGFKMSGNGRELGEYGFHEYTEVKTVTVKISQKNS
Numbers without * were called inactive; i = inactive; u = inconclusive; x = not tested or not shown; [ ] = another dose, or the depositor's remark. Calls come from the whole dose curve; as a rule, active = well fitted curve in the direction sought with a large enough effect; inconclusive = small, poorly fitted or top-dose-only effect, or another doubt; inactive = no such curve, though single readings can be large; an effect the other way counts as inactive or inconclusive.

SMILES	NTMT1 inhibitor	GALC G270D act	FH mod	others
OCc1ccnc(NC(=S)N2CCN(c3cccc(C(F)(F)F)c3)CC2)c1	-1%	x	x	Sfp PPTase inh=59µM*;Bsub HM489 growth=53µM*;Sfp gel opt=37%;Sfp SAR2=32µM*;HSD17B4 counter=-21%;ALDH1A1 inh=24µM*
CCn1c(=O)c2cc(C(=O)NCCCN(C)Cc3ccccc3)sc2c2ccccc21	u	i	u
Oc1cc(-c2nc(-c3ccccc3)[nH]c2-c2ccncc2)ccc1Cl	16%[57.5 µM]	x	-14%
Cc1cc(C)nc(NC(=S)N2CCN(c3ncccc3Cl)CC2)c1	u	x	x	Sfp PPTase inh=3.7µM*;Bsub HM489 growth=-17%;Sfp gel opt=u;Sfp SAR2=2µM*;HSD17B4 counter=-17%;ALDH1A1 inh=19µM*
Cc1ccc(C)c(CN2C(=O)c3ccccc3S(=O)c3ccc(C(=O)N4CCC(C)CC4)cc32)c1 (stereo unspecified)	-2%	i	-31%
Cc1ccc(C2=NN(CC(=O)N(C)C(C)c3ccco3)C(=O)C2)cc1 (stereo unspecified)	-3%[57.5 µM]	x	x
Cc1cc(C)c(/C=C2\C(=O)Nc3ccc(Cl)cc32)[nH]1	-12%	x	2%
C[C@H](NC(=O)CCc1nc2ccccc2c(=O)[nH]1)c1ccccc1	6%	x	9%
FC(F)(F)c1cccc(N2CCN(C(=S)Nc3cc4ccccc4cn3)CC2)c1	x	x	x	Sfp PPTase inh=47µM*;Bsub HM489 growth=-1%;Sfp gel opt=16µM*;Sfp SAR2=13µM*;HSD17B4 counter=24µM*;ALDH1A1 inh=15µM*
Cc1ccc(CNC(=O)Cn2ccn(-c3cc(C)cc(C)c3)c(=O)c2=O)cc1	-5%	i	4%
O=S(=O)(Nc1cc(F)ccc1F)c1ccc2[nH]c3c(c2c1)CCCCC3	u	i	u
CC(O)/C=C/C1(O)C(C)C(O[C@@H]2O[C@H](CO)[C@@H](O)[C@H](O)[C@H]2O)C(O)CC1(C)C (stereo partly specified)	10%[29.8 µM]	x	-10%[53.3 µM]
COc1cc(-c2cn(C)c(=O)c3cnccc23)cc(OC)c1CN(C)C	4%	x	x
FC(F)(F)c1cccc(N2CCN(C(=S)Nc3cc(C(F)(F)F)ccn3)CC2)c1	u	x	x	Sfp PPTase inh=5.1µM*;Bsub HM489 growth=7.4µM*;Sfp gel opt=u;Sfp gel=-5%;Sfp SAR2=u;hGST A1-1 inh=u;HSD17B4 counter=-12%;ALDH1A1 inh=19µM*
NC(=O)CCCSc1nc(N)nc(-c2c(Cl)cc3c4c(cccc24)COC3)n1	4%[57.5 µM]	x	4%
CCOc1ccc(CN2CCc3nc(N4CCN(c5ncccn5)CC4)ncc3C2)cc1OC	-2%	i	-4%
C[C@@H]1O[C@@H](O[C@H]2[C@H](O)[C@@H](O)[C@H](OC[C@H]3O[C@@H](OC(=O)[C@]45CCC(C)(C)C[C@H]4C4=CCC6[C@@]7(C)CC[C@H](O[C@@H]8OC[C@H](O)[C@H](O[C@@H]9O[C@H](CO)[C@@H](O)[C@H](O)[C@H]9O)[C@H]8O)[C@@](C)(CO)C7CC[C@@]6(C)[C@]4(C)CC5)[C@H](O)[C@@H](O)[C@@H]3O)O[C@@H]2CO)[C@H](O)[C@H](O)[C@H]1O (stereo partly specified)	-1%[6.45 µM]	x	5%[13.5 µM]
CC(=O)Nc1sc2c(c1-c1ccc(N3CCN(C)CC3)cc1)CCNC2	-1%[57.5 µM]	x	x
